Measured values as given in ChEMBL document CHEMBL3988442, “University of Dundee, Small-Polar-MMV Screening Library” (2021).
Among all 48,000 compounds or so, about 13,000 (27%) showed an effect of 50% or more. Some of the results follow.

The compounds below were run on Wolbachia pipientis (assay: Anti-Wolbachia Cell-Based Screen). Conditions: 5 µM.
Assay type: functional
Parameters: scale not given: in the data most compounds retested in dose-response had high values

SMILES | Percent Effect [%]
O=C(CCN1CCC(c2cc3ccccc3[nH]2)CC1)N1CCOCC1 | -13.23
Cc1cnn(CC2CCCN2C(=O)c2cc3ccccc3[nH]2)c1 (configuration not stated) | 2.697
CCNC(=O)CCS(=O)(=O)Cc1ccn(-c2cccc(F)c2)n1 | -7.781
CC(C)c1nc(N2CCC(N3CCCC(O)C3)CC2)c2cnn(C)c2n1 (configuration not stated) | 109.7
O=S(=O)(NCC(O)c1cccs1)c1ccccc1Cl (configuration not stated) | 2.157
CC1CCC(NS(=O)(=O)CC(=O)Nc2ccccc2N2CCCC2)CC1 (configuration not stated) | 3.293
Cn1cc(S(=O)(=O)NC(CO)Cc2c[nH]c3ccccc23)cn1 (configuration not stated) | -17.12
COC(=O)c1ccoc1CN(C)Cc1cc(OC)c(OC)cc1C | 109.7
COCCOCC(=O)N1CCC2(CCCN(C3CCOCC3)C2=O)C1 (configuration not stated) | 121
CC(=O)N1CC(=O)N(c2ccsc2)CC12CCN(Cc1ccccn1)C2.O=C(O)C(F)(F)F (configuration not stated) | -6.842
Cc1ccccc1N1CCN(C(=O)c2cccnc2-n2cncn2)CC1 | 25.7
CCCNC(=O)C[C@@H]1CCN(C(=O)c2cccnc2)C[C@@H]1CC | -4.226
Cc1ccc(Cl)c(NC(=O)NC2(C)CCOC2)c1 (configuration not stated) | -14.51
O=C(O)C(F)(F)F.c1ccc(CN2Cc3nccn3CC(Cn3cncn3)C2)nc1 (configuration not stated) | 98.39
Cl.Cn1nc(C2CCN(C(=O)CCN3CCOCC3)CC2)c2cccnc21 | 110.8
CCN(CC)c1ccc(CNC(=O)C2(C)CCOCC2)cc1F | 25.87
CCCc1nnc(N(C)CC2CCCN(CC)C2)o1 (configuration not stated) | -14.65
CN(CC(=O)NC1CC1)S(=O)(=O)c1ccc(F)cc1Cl | -5.607
O=C(O)c1nnn(Cc2cccc(C(F)(F)F)c2)c1-c1cccnc1 | 14.53
COc1cccc(C(O)CNC(=O)CC2CCCCC2)c1 (configuration not stated) | 1.218
CC(=O)N1CCO[C@@H]2CN(S(=O)(=O)c3cccs3)CC[C@@H]2C1 | 114.4
Cc1nc(C(=O)N2CCCC(c3cccc(-n4ccnc4)n3)C2)co1 (configuration not stated) | -10.62
O=C(C1SCCc2sccc21)N1CCC(O)CC1 (configuration not stated) | -0.1428
O=C(c1cc(Cl)ccc1OC1CCN(C2CCCC2)CC1)N1CC(O)C1 | 4.812
O=C(O)c1cc(S(=O)(=O)Nc2cccc(F)c2F)cc2c1OCCO2 | 134.3

SMILES | Percent Effect [%]
O=C(O)C(F)(F)F.O=S(=O)(C1CC1)N1CCc2ncnc(N3CCCC3)c2CC1 | 105.6
Cc1nn(C)c2nc(N3CCCCC3c3nccs3)sc12 (configuration not stated) | 111.2
c1ccc(NCc2cccc(OCCN3CCOCC3)c2)nc1 | 9.722
N#Cc1ccc(CNC(=O)C2=NN(c3ccccc3)C(=O)CN2)cc1 | -19.54
Cc1ccc(F)cc1S(=O)(=O)NCc1cccc(CS(C)(=O)=O)c1 | -14.38
O=C(CCc1cccs1)NCC1CCCN1c1cccnn1 (configuration not stated) | -0.2437
COC(=O)C(O)C1CCN(CCc2ccccn2)CC1 (configuration not stated) | -11.11
O=C(O)C(F)(F)F.O=C(c1cnccn1)N1CCO[C@H]2[C@H](OCc3cccnc3)CC[C@@H]21 | -4.658
COc1cc2cc(C(=O)NC(C)C(=O)O)n(C)c2c(OC)c1OC (configuration not stated) | 0.3251
CN(C)C(=O)c1cc(-c2ccccc2)[nH]n1 | 125.1
O=C(CCn1ccc(=O)[nH]c1=O)N1CCC(Oc2ncccc2Cl)CC1 | 8.092
O=C(NCc1cccs1)NCC(O)c1ccoc1 (configuration not stated) | 136.2
Cc1occc1C(=O)N1CCOC2(CCCC2)C1 | 0.5411
CC(C)NC(=O)c1ccc2c(c1)nc1n2CCN(Cc2ccccc2)C1 | 112.9
O=C(c1ccnc(CC2COc3ccccc3C2)c1)N1CCCC1 (configuration not stated) | 99.57
Cc1c(C(=O)N[C@@H]2CC[C@@H](N3CCCC3)[C@@H]2O)[nH]c2ccc(F)cc12 | 79.42
CC(C)Cc1nc(CN(C)CCOc2ccccc2F)no1 | 2.804
CCc1cnc(N)nc1NCCN1CCCCC1 | 1.893
CN(CC(=O)N(C)C1CCN(CC2CCOC2)CC1)c1ccccc1 (configuration not stated) | -6.754
CCn1nc2c(cc1=O)CN(CC(=O)Nc1nnc(C)s1)CC2 | 120.7
CC1CN(CC(=O)Nc2nncs2)CCN1c1nccs1 (configuration not stated) | -0.151
CN(C)C(=O)CN1C[C@@H]2CC[C@H](C1)N(Cc1c(F)cccc1Cl)C2 | -24.65
CN(c1cccnn1)[C@@H]1CC[C@@H]2CN(Cc3ccccc3C(=O)O)C[C@@H]21 | 106.4
COCCN1CCC(NC(=O)NCC2(c3cccc(F)c3)CC2)C1 (configuration not stated) | 7.702
CCn1c(CN(C)C)nnc1C1CCN(Cc2cccc(C#N)c2)CC1 | -18.18

SMILES | Percent Effect [%]
CC(C)CCCNC(=O)Nc1ccc(Cl)c(C(N)=O)c1 | 118.7
COCCN1CC(C(=O)NCc2ccnc(-n3cccn3)c2)CC1=O (configuration not stated) | -1.182
CS(=O)(=O)N1CCN(Cc2cccs2)CC(C(N)=O)C1 (configuration not stated) | 99.35
CCn1c(C2CCCN(Cc3ccnc4ccccc34)C2)nn(C)c1=O (configuration not stated) | 0.7157
CC(C)=CCNC1CCCN(c2ccc(C)nn2)C1 (configuration not stated) | -19.9
CC(c1nc(C(C)(C)C)no1)N1CCN(c2ccc(C#N)cn2)CC1 (configuration not stated) | 105.6
CN1CCN(C)C2(CCN(Cc3ccc(C4CCCO4)s3)CC2)C1 (configuration not stated) | -8.087
CCCN1CCC(NCc2ccncc2)CC1 | 12.05
CCCN1CCCC2(CCN(c3nc(C)nc4ccsc34)C2)C1=O (configuration not stated) | -5.221
O=C(NCCn1nc2ccccn2c1=O)c1cc(-c2ccccc2)[nH]n1 | 1.619
CN(C)CCOCc1nnc2n1CCN(CC1CC1)CC2.O=C(O)C(F)(F)F.O=C(O)C(F)(F)F | 103.3
CC1(C)OCC2(CO1)CN(C(=O)c1ccccc1Cl)C2 | 5.486
CC(=O)Nc1ccc(C(=O)N(C)C(C)Cc2cc(C)ccn2)cn1 (configuration not stated) | -9.308
CC(=O)N1CC(=O)N(c2ccccc2)CC12CCN(Cc1nccs1)C2.O=C(O)C(F)(F)F (configuration not stated) | -14.31
CSCC1CCN(c2nc(N)ncc2C)CC1 | -31.92
COCc1cc(NCc2cccnc2Oc2ccc(C)nc2)ncn1 | -2.689
Cc1noc(C2CCCCN2C(=O)NCc2ccco2)n1 (configuration not stated) | 91.67
Cc1nc(C2CCN(C(=O)c3ccc(Cl)s3)CC2)cc(=O)[nH]1 | -8.54
Cc1cc(NCc2nnc3n2CCCCC3)n2nc(C)c(C)c2n1 | -13.55
Cc1noc([C@@H]2C[C@H]3CN(Cc4scnc4C)C[C@H]3O2)n1.O=C(O)C(F)(F)F | -4.188
CCOc1ccc(Cl)c(C(=O)NCc2ccc(C(=O)NC)cc2)n1 | -13.09
COC(=O)N1CCN2C[C@H](CO)[C@@H](c3ccccc3)[C@H]2C1 | 95.68
COc1cccc(-c2nccnc2C2CCN(C(C)=O)CC2)c1 | -11.4
CC(NCc1cccc2c1OCCO2)c1cc2c(cc1Br)OCCO2 (configuration not stated) | -2.569
Cc1n[nH]c(C)c1CC(=O)N1CC[C@@](C)(O)[C@@H](Cc2ccccc2)C1 | -1.869

SMILES | Percent Effect [%]
COc1ccccc1CN1C[C@@H](F)[C@@H](OCc2nc3ncccc3[nH]2)C1 | -5.339
Cc1n[nH]c(C2CN(C(=O)c3ccoc3C)CCO2)n1 (configuration not stated) | -42.67
CC(Nc1ccc(Oc2cccc(C#N)c2)cc1)C(=O)NC1CC1 (configuration not stated) | 1.244
O=C(O)C(=O)O.c1cnc(-c2noc(C3CN(Cc4ccc5c(c4)CCO5)C3)n2)nc1 | 8.464
CN1CCC(CNC(=O)NCc2ccc(N(C)C)cc2)CC1 | -5.904
O=C(Nc1cccn(CC(F)(F)F)c1=O)c1ccncc1F | -0.2014
Cn1cc(-c2nc(CN3CCN(CCO)CC3)cs2)cn1 | -9.549
CCNC(=O)CN(Cc1ccoc1)C1CCCCC1 | -9.878
O=C(NCC(O)c1ccsc1)Nc1cccs1 (configuration not stated) | 136.4
CC(=O)N[C@@H]1CN(C(=O)c2ccc[nH]2)C[C@H]1c1ccc(C)o1 | -8.166
O=C(c1cccnc1)N1CCCC(Cc2nccs2)C1 (configuration not stated) | 104.8
CCOC(=O)CNc1nc(COC)nc2c1cnn2C | 5.543
CCNC(=O)CN1CCN(c2cc(C)nc(-c3ccncc3)n2)CC1 | 108.7
CS(=O)(=O)NCCC(=O)N1CCCC1c1noc(C2CC2)n1 (configuration not stated) | -8.062
O=C1CCN(C(=O)C2(c3ccc(F)cc3)CCOCC2)CCN1 | 5.245
Cc1cc(C)c2c(N3CCN(C(=O)N(C)C)CC3)ncnc2n1 | 111.7
CCC(=O)Nc1cccc(OCC(=O)N(C)Cc2ccon2)c1 | -42.8
COc1ccc2c(c1)OCC(Cc1cc(C(=O)N3CCCC3)ccn1)C2 (configuration not stated) | 87.9
COc1ccc(CNc2nnc(CC(C)(C)C)o2)cc1C#N | -29.2
Cc1ccc(SCCCNC(=O)c2cn([C@H]3CC[C@@H](N)CC3)nn2)cc1 | -20.01
CN(C)S(=O)(=O)N1C[C@@H]2CC[C@H](C1)N(C/C=C/c1ccc(F)cc1)C2 | 19.59
Cc1n[nH]c(C)c1NC(=O)CN1CCc2c(nc(C3CC3)n2C)C1 | 10.04
